CHX counter: counter-screen for Shiga toxin inhibitors: cycloheximide protein synthesis inhibition | 12% of 300,000 active | cell reporter, cycloheximide protein synthesis inhibition counterscreen | max response, % | AID 2314; in the data active = max response mostly above about 13%, no sharp cut-off; inactive = mostly below about 14%; also: read at 38.3 µM for the half of the compounds with a filed dose
NS1 function inh: inhibitors of influenza NS1 protein function. Potency, µM (series often up to 46.1 µM). 0.4% of 270,000 active. AID 2326; also: actives are rising curves; nearly all actives have a fitted effect of over 50% in size
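Compounds were scored for reversing the slow growth caused by influenza A NS1 in S. cerevisiae, measured by optical density at 600 nm. Assay medium contained 2% galactose at pH 6.0; NS1-free yeast of the same strain were the positive control.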
Pf growth 96h: P. falciparum growth inhibition at 96 hour, primary screen for plastid delayed-death inhibitors | P. falciparum luciferase reporter growth, 96 h | Potency, µM (highest dose often 28.7 µM), hits mostly inhibitors | 6.9% of 320,000 active | AID 504834; active = well fitted inhibition curve with a large enough effect; inconclusive = small, poorly fitted or top-dose-only effect, or another doubt; inactive = no such curve, though single readings can be large or run the other way
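Cell-based qHTS: luciferase-tagged P. falciparum in erythrocytes (2% hematocrit, 0.05% parasitemia final) incubated with compounds for 96 hours, 37 C, 5% CO2; luciferase detection reagent then added and luminescence measured.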
Shiga inhibitor: Shiga toxin inhibition; inhibition, % at 38.7 µM; AID 2315; Vero cells, Shiga toxin protein synthesis inhibition reporter; 9.2% of 290,000 active; in the data active = inhibition mostly above about 28%, no sharp cut-off; inactive = mostly below about 43%
Pf growth 48h: inhibits P. falciparum growth in the first generation, 48 h; Potency, µM (titrated, usually from 28.7 µM), actives largely listed as inhibitors; AID 504832; P. falciparum luciferase growth in erythrocytes, 48 h; 5.9% of 310,000 active; active = well fitted inhibition curve with a large enough effect; inconclusive = small, poorly fitted or top-dose-only effect, or another doubt; inactive = no such curve, though single readings can be large or run the other way
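Growth was read as firefly luciferase luminescence after a 48 h, 37 C, 5% CO2 exposure of compounds to reporter-bearing P. falciparum cultures (0.1% parasitemia, 2% hematocrit final) in Albumax-supplemented RPMI 1640.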
SARS PLpro yeast: inhibitors of SARS-CoV papain-like protease in yeast | S. cerevisiae expressing SARS-CoV PLpro, growth rescue | Potency, µM (highest dose often 32.9 µM), most hits filed as activators | 0.19% of 330,000 active | AID 485353; also: nearly all actives have a fitted effect of over 55% in size
Large screens that a line does not name were inactive. Most compounds without a hit are left out; they make up all but 21% or so of the library. Unless noted, calls follow the shape of the full dose curve.

O=C(/C=C/c1ccc([N+](=O)[O-])cc1)c1cccs1	none
Cc1ccc(S(=O)(=O)N(Cc2ccc(C(F)(F)F)cc2)C(=O)N2CCN(C)CC2)cc1	none (no result: CHX counter, NS1 function inh, Shiga inhibitor)
CCOC(=O)C1CCCN(C(=O)c2ccc3nc(-c4cccc(OC)c4)oc3c2)C1 (stereo not drawn)	CHX counter 32, Pf growth 96h inconclusive, Shiga inhibitor 72
Nc1nc(Nc2ccc(Cl)cc2Cl)nc(C(F)(F)F)n1	CHX counter 43, Shiga inhibitor 65
Cc1ccc(S(=O)(=O)N2CCOCC2)cc1C(=O)Nc1ccc(-c2cn3ccsc3n2)cc1	CHX counter 20.2, NS1 function inh inconclusive, Pf growth 48h 9.28µM
CCOc1cc(S(=O)(=O)NC2CCCCCC2)ccc1F	Shiga inhibitor 41 (no result: Pf growth 96h)
Cc1ccc(C2=NS(=O)(=O)N(C)C(C(=O)NCc3ccccc3)=C2)cc1	Pf growth 96h inconclusive
CCOC(=O)c1ccc(NC(=S)NCCCN2CCCC2=O)cc1	Pf growth 96h 2.62µM
CC(/C=C1\SC(=O)N(CCCC(=O)O)C1=O)=C\c1ccccc1	Pf growth 96h 5.9µM, Pf growth 48h inconclusive
CCN(CC)S(=O)(=O)c1ccc(N2CCCCC2)c(NC(=O)/C=C/c2ccc(OC)c(OC)c2)c1	NS1 function inh inconclusive, Pf growth 96h 10.4µM, Pf growth 48h 9.28µM
CC(=O)/C(C#N)=C1\NC(=O)C(Cc2ccc(C)c(Cl)c2)S1 (stereo not drawn)	CHX counter 16
C[C@H](OC(=O)N1CCN(C(c2ccccc2)c2ccccc2)CC1)[C@@H]1O[C@@]2(C)CCC[C@H]1O2	Pf growth 96h 4.7µM, Pf growth 48h 6.6µM (no result: CHX counter, NS1 function inh, Shiga inhibitor)
CC(C)C(=O)Nc1ccc(NC(=O)c2ccccc2Cl)nc1	CHX counter 38.1, Pf growth 96h inconclusive, Shiga inhibitor 71.3
COc1cccc(NC(=O)C2CCC(CNC(=O)[C@@H]3Cc4ccccc4CN3)CC2)c1 (stereo partly drawn)	Pf growth 96h inconclusive, Pf growth 48h inconclusive
CCOC(=O)c1c(NC(=O)CC)sc2c1CCN(Cc1ccccc1)C2	Pf growth 48h inconclusive
Cc1cc(C)nc(N/N=C/c2ccccc2OCc2ccc(Cl)cc2)n1	Pf growth 96h inconclusive
CC(C)(C)N=C1NN=C(c2ccc(S(=O)(=O)N3CCCCC3)cc2)CS1	Pf growth 96h inconclusive, Pf growth 48h 3.7µM (no result: CHX counter, NS1 function inh, Shiga inhibitor)
COc1ccc(-c2csc3ncnc(N4CCN(S(=O)(=O)c5ccc(C(C)=O)cc5)CC4)c23)cc1	Pf growth 96h 2.33µM, Pf growth 48h 1.65µM (no result: CHX counter, NS1 function inh, Shiga inhibitor)
Cc1nc(NC(=O)c2ccc(OCC(C)C)cc2)sc1Cc1ccc2c(c1)OCO2	CHX counter 19, Pf growth 96h inconclusive, Shiga inhibitor 30, Pf growth 48h inconclusive
Cc1ccc(C)c(OCC(=O)Nc2ccc3c(c2)OCO3)c1C	none
Cc1ccc(C(=O)NCC(=O)NC2CCCC2)cc1	none
CCn1c(Cn2nnc(-c3ccccc3)n2)nnc1SCc1ccc(Cl)c(Cl)c1	Pf growth 48h inconclusive
CC(C)(C)NC(=O)c1ccc(Sc2ccccc2)c([N+](=O)[O-])c1	Pf growth 96h inconclusive, Pf growth 48h 10µM
O=C(Nc1ccccc1F)n1ncc2cc(Cl)ccc21	CHX counter 12
CN(C)S(=O)(=O)c1ccc(C(=O)Nc2ccnn2C2CCCCC2)cc1	none
CCNC(=O)c1cc2ccccc2o1	none
CCOc1ccc(C(=O)/C=C/c2ccc(SC)cc2)cc1	Pf growth 96h inconclusive
Cc1ccc(C)c(NC(=S)NCc2ccc3[nH]c4c(c3c2)CCCC4)c1	Pf growth 96h 13.1µM, Pf growth 48h 13.1µM
CC1(C)CC2CC(C)(CN2S(=O)(=O)c2ccc(C(=O)Nc3ccc(Cl)c(S(=O)(=O)N4CCOCC4)c3)cc2)C1 (stereo not drawn)	NS1 function inh inconclusive, Pf growth 96h inconclusive, Pf growth 48h 9.28µM
COc1ccc(-n2c(SCC(=O)NCc3ccco3)nc3c([nH]c4ccccc43)c2=O)cc1	Pf growth 96h inconclusive, Pf growth 48h inconclusive
CC1CCN(S(=O)(=O)c2ccc(NC(=O)Cc3ccc(S(=O)(=O)N4CCOCC4)s3)cc2)CC1	Pf growth 96h inconclusive (no result: CHX counter, NS1 function inh, Shiga inhibitor)
CC(=O)Nc1ccc(OC(=O)c2ccccc2O)cc1	none (no result: CHX counter, NS1 function inh, Shiga inhibitor, SARS PLpro yeast)

Source: PubChem (National Center for Advancing Translational Sciences (NCATS))
